Data published in PubChem BioAssay (NCATS).
Results filed as inconclusive are left out. Calls of active or inactive are those of the source. Unless noted, the call rests on the fitted dose curve; in most records, active means well fitted curve in the direction sought with a large enough effect; inconclusive means small, poorly fitted or top-dose-only effect, or another doubt; inactive means no such curve, though single readings can be large; an effect the other way counts as inactive or inconclusive.

Assays:
[1] = AP1 Signaling Pathway (AID 357; active means well fitted curve in either direction with a large enough effect, not every such curve was filed as active;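 further: ME-180 reporter cells stimulated with EGF at its EC50 level; on the % scale 0 is the no-effect control and ±100 the full control effect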)
How it was run: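 Read-out was the 460nm/530nm emission ratio (excitation 405nm) after CCF4 loading for 2.5 hours at room temperature. Cells carried an AP-1-driven beta-lactamase reporter, were stimulated with EC50 EGF plus compound for 5 hours, and AC50 values came from titrations.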

[2] = biological target: Cytochrome P450 1A2 (Homo sapiens) (UniProt P05177); test: p450-cyp1a2 (AID 410; calls by dose curve; further: potency means the concentration at half of the fitted maximal effect)
How it was run: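 Luminescent demethylation readout: Luciferin-ME (100uM, equal to Km) turned over by 20nM CYP1A2 for 60 min at room temperature after NADPH regeneration addition, following 10 min compound preincubation. Normalization used 57 uM furafylline as full inhibition.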

[3] = NFAT Signaling Pathway (AID 444; active means well fitted curve in either direction with a large enough effect, not every such curve was filed as active;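 further: carbachol stimulus at about its EC50 of 1 µM final; on the % scale 0 is the no-effect control and ±100 the full control effect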); conditions: Jurkat NFAT-bla M1, carbachol, beta-lactamase ratio, 5 h; at 38 µM (top of the series)
How it was run: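 Read-out: CCF4 FRET ratio (460 nm/530 nm) after 1 h RT dye loading, used for %activity and AC50 from titration series. Cells: Jurkat NFAT-β-lactamase/M1 line, treated with compound plus 1 uM carbachol for 5 h, 37 °C.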

[4] = biological target: Glucocorticoid receptor (Homo sapiens) (UniProt P04150); test: GR-GFP Redistribution (AID 450;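 active means compounds whose dose series gives a full or clear partial fitted curve of increased nuclear translocation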; further: potency means the concentration at half of the fitted maximal effect); conditions: U2OS GR-GFP nuclear translocation, laser cytometry, 2 h
[5] = biological target: Mitogen-activated protein kinase 10 (Mus musculus) (UniProt Q61831); test: JNK3 AlphaScreen Assay (AID 530; active means well fitted curve in either direction with a large enough effect, not every such curve was filed as active;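 further: kinase came from lysate of stimulated human HepG2 cells; signal reports phosphorylation of biotinylated GST-cJun 1-79 at Ser73 with 10 µM ATP; on the % scale 0 is the no-effect control and ±100 the full control effect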)
How it was run: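 qHTS titrations with 15 min compound pre-incubation before adding ATP (10 uM final). Read-out: AlphaScreen of Ser73-phosphorylated biotin-GST-cJun using HepG2 lysate JNK3 activated by IL-1β and TNFα.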

[6] = biological target: Cytochrome P450 3A4 (Homo sapiens) (UniProt P08684); test: qHTS Assay for Inhibitors and Substrates of Cytochrome P450 3A4 (AID 884); further: on the % scale 0 is the no-effect control and ±100 the full control effect; nearly all actives have a fitted effect of over 50% in size
How it was run: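 Luminescent readout of luciferin produced by CYP3A4 (20 nM) dealkylation of Luciferin-PPXE, 25 uM (its KM). NADPH-driven reaction ran 60 min at RT after 10 min compound preincubation; data scaled to 57 uM ketoconazole as 100% inhibition.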

[7] = biological target: Cytochrome P450 2C19 (Homo sapiens) (UniProt P33261); test: qHTS Assay for Inhibitors and Substrates of Cytochrome P450 2C19 (AID 899); further: potency means the concentration at half of the fitted maximal effect; nearly all actives have a fitted effect of over 60% in size
How it was run: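 Reactions contain 5nM enzyme, 10uM Luciferin-H EGE (KM) and 50mM KPO4; compound preincubates 10 min at 37C, NADPH regeneration starts turnover for 60 min. Luminescence after detection reagent gives activity.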

[8] = qHTS Assay for Identification of Small Molecule Agonists for Thrombopoietin (TPO) Signaling Pathway (AID 917); further: on the % scale 0 is the no-effect control and ±100 the full control effect
How it was run: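 Luciferase reporter (Glycoprotein IIb promoter) in IL-3-deprived Ba/F3 cells carrying human TPO receptor; compounds co-added with 26 pM TPO, incubated 24 h, 37 C. Steadylite luminescence measured after 10 min.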

[9] = biological target: Muscarinic acetylcholine receptor M1 (Rattus norvegicus) (UniProt P08482); test: qHTS Assay for Antagonists of Acetylcholine Muscarinic M1 Receptor: Kinetic Measurement of Intracellular Calcium Response (AID 943);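 further: Fluo-4 calcium signal as peak divided by basal fluorescence over 4 min; nearly all actives have a fitted effect of over 75% in size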
How it was run: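 Antagonism measured as reduction of carbachol-evoked (EC80, 100 nM final) calcium flux in rat M1-CHO cells after 10 min compound exposure. Fluo-4 signal read kinetically; ratio of maximal to basal fluorescence.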

[10] = biological target: Muscarinic acetylcholine receptor M1 (Rattus norvegicus) (UniProt P08482); test: qHTS Assay for Antagonists of Acetylcholine Muscarinic M1 Receptor: Measurement of IP-One Response (AID 944); further: nearly all actives have a fitted effect of over 75% in size
How it was run: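 IP1 accumulation measured via TR-FRET between d2-IP1 and Eu-cryptate anti-IP1 antibody after carbachol (200 nM, EC80) stimulation for 30 min; rat M1-transfected CHO cells received compound 10 min before agonist.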

[11] = biological target: Pyruvate kinase PKM (Homo sapiens) (UniProt P14618); test: qHTS Assay for Activators of Human Muscle Pyruvate Kinase (AID 954; active means well fitted curve in the direction sought with a large enough effect, not every such curve was filed as active;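 further: 0% = uninhibited enzyme and -100% = no enzyme or full thiadiazolimine inhibition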)
How it was run: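 ATP production by PKM2 detected via luciferase luminescence after 1 h room-temperature reaction (0.1 nM enzyme, PEP at Km 0.5 mM, ADP 0.1 mM, pH 7.2 imidazole buffer). Inhibition scaled to no-enzyme control; activation referenced to 0.3 nM enzyme wells.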

[12] = biological target: Alpha-galactosidase (Coffea arabica) (UniProt Q42656); test: Counterscreen for Glucocerebrosidase Inhibitors: qHTS Assay for Coffee Bean alpha-Galactosidase at pH 4.5 (AID 957);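 further: plate controls were enzyme alone for no effect and no enzyme for full effect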
How it was run: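 Fluorogenic qHTS at pH 4.5 (citrate buffer with Tween-20): 2 nM enzyme, 80 uM 4-MU-alpha-galactoside substrate, compound titrated 0.7 nM to 77 uM, 20 min room temperature. Glycine/NaOH stop; 4-MU read Ex 365/Em 440; Hill-equation AC50 against no-enzyme and enzyme controls.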

[13] = biological target: Pyruvate kinase (Leishmania mexicana) (UniProt Q27686); test: qHTS Validation Assay for Activators of Leishmania Mexicana Pyruvate Kinase (AID 959)
How it was run: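 Substrate mix (0.5 mM PEP, 0.1 mM ADP, 7 mM MgCl2, 50 mM KCl, pH 7.2 imidazole) received compound by pin tool, then 0.2 nM LmPYK E451W. After 1 h at room temperature, PKLight was added and luminescence measured.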

[14] = biological target: Alpha-galactosidase A (Homo sapiens) (UniProt P06280); test: Counterscreen for Glucocerebrosidase Inhibitors: qHTS Assay for Human alpha-Galactosidase at pH 4.5 (AID 992); further: 0% is about no effect
How it was run: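 Fluorogenic 1536-well qHTS at pH 4.5 (citrate, Tween-20): 2 nM enzyme, 80 uM 4-MU-alpha-galactoside, 20 min room temperature, NaOH/glycine stop. Titration 0.7 nM to 77 uM, data normalized to no-enzyme and full-activity controls, Hill-fitted AC50.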

[15] = biological target: alpha-glucosidase (Oryza sativa, rice) (UniProt Q653V4); test: Counterscreen for Glucocerebrosidase Inhibitors: qHTS Assay for Rice alpha-Glucosidase at pH 5.0 (AID 997);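 further: 0% = full activity with enzyme and -100% = basal without enzyme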
How it was run: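 Endpoint fluorogenic assay at pH 5.0: compounds (0.7 nM to 77 uM) titrated against 4 nM rice enzyme and 400 uM 4-MU-alpha-glucoside for 20 min at room temperature; NaOH/glycine stop, read ex 365/em 440 nm, Hill-fitted AC50.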

[16] = biological target: Alpha-galactosidase (Coffea arabica) (UniProt Q42656); test: Counterscreen for Glucocerebrosidase Inhibitors: qHTS Assay for Coffee Bean alpha-Galactosidase at pH 5.9 (AID 998);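 further: plate controls were uninhibited enzyme for no effect and no-enzyme basal signal for full effect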
How it was run: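 Fluorogenic 4-MU substrate hydrolysis, 80 uM substrate and 2 nM coffee bean alpha-galactosidase, pH 5.9 citrate buffer, 20 min at room temperature, then NaOH/glycine stop. Titration 0.7 nM–77 uM, normalized to no-enzyme and enzyme controls, AC50 via Hill equation.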

[17] = Validation of Assay for Modulators of Lamin A Splicing (AID 1459; active means well fitted curve in the direction sought with a large enough effect in the signal ratio; the % refers to the signal ratio;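 further: cells exposed to compound for two days before reading; 0% is about no effect; ratio rise marks activators and ratio drop marks inhibitors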)
How it was run: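 Splicing correction read as GFP (500-530 nm) over DsRed2 (575-640 nm) object intensity after 48 h compound exposure of reporter HeLa S3 clones (600 cells/well, 2% FBS medium); ancitabine and cycloheximide titrations, 0.5% DMSO as vehicle.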

[18] = biological target: DNA repair nuclease/redox regulator APEX1 (Homo sapiens) (UniProt P27695); test: qHTS Validation Assay for Inhibitors of the Human Apurinic/apyrimidinic Endonuclease 1 (APE1) (AID 1705)
How it was run: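 Activity read as rising fluorescence (598 nm emission, 525 nm excitation) from incision of a TAMRA/BHQ-2 duplex carrying a THF abasic site (50 nM). Compound and enzyme sat 15 min at RT before substrate start; signal change between first and third 60-s reads.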

[19] = Counterscreen for APE1 Inhibitors: Fluorescent Dye Displacement Validation Assay (AID 1707);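 further: plate controls were ThO with dsDNA and no compound for no effect and ThO without dsDNA for full effect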
How it was run: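 Counterscreen flags promiscuous DNA binders: compounds displacing ThO from duplex DNA (abasic THF site, 50 nM) reduce 540 nm emission (480 nm excitation). ThO 250 nM final; Tris-HCl pH 7.5 with NaCl, MgCl2 and Tween-20.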

[20] = biological target: Endonuclease 4 (Escherichia coli (strain K12)) (UniProt P0A6C1); test: Counterscreen for APE1 Inhibitors: qHTS Validation Assay for Inhibitors of Endonuclease IV (AID 1708); further: on the % scale 0 is the no-effect control and ±100 the full control effect
How it was run: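 Incision of a double-stranded 50 nM TAMRA/BHQ-2 abasic substrate was followed kinetically (525/598 nm, reads every 60 s) after 15 min enzyme–compound preincubation with 2 nM EndoIV in pH 7.5 Tris buffer with MgCl2, DTT and Tween-20; concentration-response format.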

[21] = qHTS for differential inhibitors of proliferation of Plasmodium falciparum line 7G8 (AID 1815);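 further: potency means the concentration at half of the fitted maximal effect; parasite growth measured after three days of incubation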

Sequence of Alpha-galactosidase (Coffea arabica) (Q42656 whole entry, looked up): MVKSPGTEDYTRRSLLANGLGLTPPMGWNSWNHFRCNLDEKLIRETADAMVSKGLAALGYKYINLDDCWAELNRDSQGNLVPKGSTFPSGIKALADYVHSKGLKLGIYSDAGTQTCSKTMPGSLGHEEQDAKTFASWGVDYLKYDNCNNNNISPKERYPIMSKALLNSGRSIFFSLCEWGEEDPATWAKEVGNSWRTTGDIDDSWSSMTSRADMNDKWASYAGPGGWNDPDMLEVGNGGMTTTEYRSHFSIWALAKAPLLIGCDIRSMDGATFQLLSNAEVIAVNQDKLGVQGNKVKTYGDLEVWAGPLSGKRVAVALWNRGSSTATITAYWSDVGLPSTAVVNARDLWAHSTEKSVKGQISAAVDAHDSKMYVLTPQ
Sequence of Muscarinic acetylcholine receptor M1 (Rattus norvegicus) (P08482 whole entry, looked up): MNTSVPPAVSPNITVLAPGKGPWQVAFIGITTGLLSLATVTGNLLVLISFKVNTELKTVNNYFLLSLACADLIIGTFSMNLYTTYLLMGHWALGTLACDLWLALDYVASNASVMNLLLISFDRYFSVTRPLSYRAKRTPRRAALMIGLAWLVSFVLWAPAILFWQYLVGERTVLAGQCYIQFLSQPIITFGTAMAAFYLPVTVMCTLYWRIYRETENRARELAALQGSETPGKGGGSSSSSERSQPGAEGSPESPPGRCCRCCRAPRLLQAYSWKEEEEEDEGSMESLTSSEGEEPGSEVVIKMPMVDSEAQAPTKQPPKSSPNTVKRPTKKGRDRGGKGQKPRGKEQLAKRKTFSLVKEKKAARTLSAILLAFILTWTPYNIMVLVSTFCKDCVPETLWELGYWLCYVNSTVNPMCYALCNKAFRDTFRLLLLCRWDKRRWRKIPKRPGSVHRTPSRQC
Sequence of Pyruvate kinase (Leishmania mexicana) (Q27686 2-499 E452W): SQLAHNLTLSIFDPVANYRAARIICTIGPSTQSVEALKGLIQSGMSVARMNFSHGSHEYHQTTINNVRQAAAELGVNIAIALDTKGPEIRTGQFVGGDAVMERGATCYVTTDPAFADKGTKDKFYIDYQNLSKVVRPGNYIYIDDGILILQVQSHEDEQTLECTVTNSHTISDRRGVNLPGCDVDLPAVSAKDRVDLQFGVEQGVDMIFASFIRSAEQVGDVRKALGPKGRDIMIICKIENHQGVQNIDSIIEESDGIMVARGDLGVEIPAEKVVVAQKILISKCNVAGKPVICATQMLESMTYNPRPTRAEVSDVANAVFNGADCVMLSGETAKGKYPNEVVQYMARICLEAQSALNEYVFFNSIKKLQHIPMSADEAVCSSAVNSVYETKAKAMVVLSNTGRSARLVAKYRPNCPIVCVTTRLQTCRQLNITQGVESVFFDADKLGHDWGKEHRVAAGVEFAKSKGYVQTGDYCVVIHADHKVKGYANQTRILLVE
Sequence of Cytochrome P450 1A2 (Homo sapiens) (P05177 whole entry, looked up): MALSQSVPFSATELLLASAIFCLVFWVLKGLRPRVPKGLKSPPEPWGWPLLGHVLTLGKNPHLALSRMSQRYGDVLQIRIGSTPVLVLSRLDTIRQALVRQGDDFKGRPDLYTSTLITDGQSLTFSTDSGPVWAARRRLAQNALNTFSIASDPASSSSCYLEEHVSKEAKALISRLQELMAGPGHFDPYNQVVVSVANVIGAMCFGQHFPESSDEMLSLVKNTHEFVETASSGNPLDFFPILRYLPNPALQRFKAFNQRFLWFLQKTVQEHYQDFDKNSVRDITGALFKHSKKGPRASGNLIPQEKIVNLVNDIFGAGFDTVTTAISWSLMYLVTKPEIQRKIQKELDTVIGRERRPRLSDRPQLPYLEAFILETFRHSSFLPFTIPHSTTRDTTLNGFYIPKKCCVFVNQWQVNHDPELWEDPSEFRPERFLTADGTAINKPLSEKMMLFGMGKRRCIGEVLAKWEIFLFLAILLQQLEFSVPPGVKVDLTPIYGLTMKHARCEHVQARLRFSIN
Sequence of Alpha-galactosidase A (Homo sapiens) (P06280 whole entry, looked up): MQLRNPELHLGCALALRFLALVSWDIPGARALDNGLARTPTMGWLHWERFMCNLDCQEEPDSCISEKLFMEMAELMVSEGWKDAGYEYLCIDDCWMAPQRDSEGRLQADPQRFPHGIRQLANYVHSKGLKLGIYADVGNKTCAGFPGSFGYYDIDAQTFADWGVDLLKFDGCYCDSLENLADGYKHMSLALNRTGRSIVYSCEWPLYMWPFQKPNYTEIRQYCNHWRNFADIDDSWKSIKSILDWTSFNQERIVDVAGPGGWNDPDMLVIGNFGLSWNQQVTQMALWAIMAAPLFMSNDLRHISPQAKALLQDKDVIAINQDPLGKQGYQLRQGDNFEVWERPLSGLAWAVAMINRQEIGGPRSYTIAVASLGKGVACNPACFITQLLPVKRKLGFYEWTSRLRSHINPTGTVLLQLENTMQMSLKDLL
Sequence of Pyruvate kinase PKM (Homo sapiens) (P14618 whole entry, looked up): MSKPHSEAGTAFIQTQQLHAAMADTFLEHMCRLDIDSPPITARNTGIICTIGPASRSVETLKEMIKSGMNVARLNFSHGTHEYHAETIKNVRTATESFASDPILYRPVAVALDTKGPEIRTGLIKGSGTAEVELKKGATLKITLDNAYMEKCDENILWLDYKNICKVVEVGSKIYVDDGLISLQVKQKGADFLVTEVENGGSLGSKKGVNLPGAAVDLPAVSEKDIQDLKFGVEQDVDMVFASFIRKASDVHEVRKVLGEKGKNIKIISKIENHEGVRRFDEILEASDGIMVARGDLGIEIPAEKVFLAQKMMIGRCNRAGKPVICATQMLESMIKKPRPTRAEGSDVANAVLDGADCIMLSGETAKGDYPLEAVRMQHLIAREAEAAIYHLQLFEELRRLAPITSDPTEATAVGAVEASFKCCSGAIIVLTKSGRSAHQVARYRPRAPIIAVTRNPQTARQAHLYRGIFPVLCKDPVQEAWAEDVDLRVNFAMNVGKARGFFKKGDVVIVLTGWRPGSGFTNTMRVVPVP
Sequence of Cytochrome P450 3A4 (Homo sapiens) (P08684 whole entry, looked up): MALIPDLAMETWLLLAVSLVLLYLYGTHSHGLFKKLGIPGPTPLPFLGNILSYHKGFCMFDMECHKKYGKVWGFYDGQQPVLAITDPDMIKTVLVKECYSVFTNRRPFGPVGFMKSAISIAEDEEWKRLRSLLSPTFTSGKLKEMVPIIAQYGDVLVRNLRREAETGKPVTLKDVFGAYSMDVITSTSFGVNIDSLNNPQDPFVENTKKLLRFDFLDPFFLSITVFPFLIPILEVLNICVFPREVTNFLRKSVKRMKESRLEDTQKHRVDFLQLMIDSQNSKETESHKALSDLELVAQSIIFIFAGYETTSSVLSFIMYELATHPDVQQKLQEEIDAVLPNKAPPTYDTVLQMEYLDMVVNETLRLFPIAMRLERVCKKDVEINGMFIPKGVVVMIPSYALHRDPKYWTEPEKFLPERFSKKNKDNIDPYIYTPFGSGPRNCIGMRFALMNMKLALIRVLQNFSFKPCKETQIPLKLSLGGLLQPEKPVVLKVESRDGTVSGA
Sequence of Glucocorticoid receptor (Homo sapiens) (P04150 whole entry, looked up): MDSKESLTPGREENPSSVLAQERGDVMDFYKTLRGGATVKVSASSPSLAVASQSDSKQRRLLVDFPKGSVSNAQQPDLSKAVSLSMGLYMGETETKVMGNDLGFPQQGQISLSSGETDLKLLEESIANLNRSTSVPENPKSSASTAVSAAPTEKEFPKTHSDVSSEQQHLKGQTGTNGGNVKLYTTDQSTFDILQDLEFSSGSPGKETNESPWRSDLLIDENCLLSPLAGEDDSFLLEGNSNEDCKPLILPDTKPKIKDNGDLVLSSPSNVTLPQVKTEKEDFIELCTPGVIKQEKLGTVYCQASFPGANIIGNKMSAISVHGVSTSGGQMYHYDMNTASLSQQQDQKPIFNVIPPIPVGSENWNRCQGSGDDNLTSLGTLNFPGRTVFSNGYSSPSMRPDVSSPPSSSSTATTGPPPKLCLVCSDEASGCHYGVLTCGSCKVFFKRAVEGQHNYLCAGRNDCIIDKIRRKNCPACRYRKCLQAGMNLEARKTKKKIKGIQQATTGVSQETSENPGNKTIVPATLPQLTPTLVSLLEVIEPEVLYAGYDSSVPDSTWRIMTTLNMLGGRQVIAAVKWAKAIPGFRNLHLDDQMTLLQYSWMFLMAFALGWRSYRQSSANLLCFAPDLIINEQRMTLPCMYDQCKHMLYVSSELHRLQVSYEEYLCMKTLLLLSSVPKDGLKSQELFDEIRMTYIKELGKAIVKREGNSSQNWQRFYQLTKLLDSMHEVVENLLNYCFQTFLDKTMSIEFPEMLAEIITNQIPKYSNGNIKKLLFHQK
Sequence of DNA repair nuclease/redox regulator APEX1 (Homo sapiens) (P27695 whole entry, looked up): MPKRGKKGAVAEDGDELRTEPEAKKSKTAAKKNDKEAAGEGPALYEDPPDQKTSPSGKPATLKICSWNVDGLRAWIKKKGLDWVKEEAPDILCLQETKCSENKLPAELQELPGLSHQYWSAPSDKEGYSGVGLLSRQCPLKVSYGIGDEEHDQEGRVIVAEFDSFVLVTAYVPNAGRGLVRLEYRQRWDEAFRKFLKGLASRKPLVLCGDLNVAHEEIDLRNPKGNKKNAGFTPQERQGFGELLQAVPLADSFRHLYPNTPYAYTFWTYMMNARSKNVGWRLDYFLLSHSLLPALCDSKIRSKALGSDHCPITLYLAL
Sequence of Cytochrome P450 2C19 (Homo sapiens) (P33261 whole entry, looked up): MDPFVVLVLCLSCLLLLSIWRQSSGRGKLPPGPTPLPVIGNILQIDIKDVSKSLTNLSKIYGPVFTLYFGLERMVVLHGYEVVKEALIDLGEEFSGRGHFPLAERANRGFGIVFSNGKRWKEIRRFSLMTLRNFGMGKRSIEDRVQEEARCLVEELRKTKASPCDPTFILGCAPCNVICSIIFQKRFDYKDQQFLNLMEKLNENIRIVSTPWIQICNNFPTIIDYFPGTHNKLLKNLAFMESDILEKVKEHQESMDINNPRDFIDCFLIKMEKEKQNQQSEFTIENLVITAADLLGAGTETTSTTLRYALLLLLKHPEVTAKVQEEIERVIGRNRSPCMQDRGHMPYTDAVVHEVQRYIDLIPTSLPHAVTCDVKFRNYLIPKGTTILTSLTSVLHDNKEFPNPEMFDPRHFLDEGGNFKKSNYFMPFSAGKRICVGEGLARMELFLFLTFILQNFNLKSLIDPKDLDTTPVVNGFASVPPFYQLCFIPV

COC(=O)c1cc2c(cn1)[nH]c1ccccc12
active: Potency [2] 0.631 µM | Potency [7] 3.98 µM | Potency [21] 11.2 µM
inactive: outcome [1] | activity change, negative = inhibition [3] -0.308% | Potency [4] > 46 µM | outcome [5] | Potency [6] | outcome [8] | Potency [9] | Potency [10] | outcome [11] | outcome [12] | Potency [13] | outcome [14] | outcome [15] | outcome [16] | outcome [17] | Potency [18] | Potency [19] | outcome [20]
